Measurements taken from PubChem BioAssay (EPA / NIEHS).
Activity calls are given as the source filed them. Rule for the calls: active = hit-call score of the fitted dose curve at least 0.9, where 1 is the maximum; inactive = score below 0.9.

read-out: Insulin-like growth factor-binding protein 1 (IGFBP1), IGFBP1 (gene 3484); experiment: LTEA_HepaRG_IGFBP1: Life Technologies and Expression Analysis (LTEA) Assay for Insulin-like growth factor-binding protein 1 (IGFBP1) using HepaRG (AID 2283508); conditions: mRNA level, 48 h; actives raise or lower the signal
Procedure: LTEA_HepaRG is a cell based, multiplexed-readout assay that uses HepaRG, a human liver cell line, with measurements taken at 48 hours after chemical dosing on a 96-well plate.LTEA_HepaRG_IGFBP1 is one of 102 assay component(s) measured in the LTEA HepaRG cell culture assay. It is a marker of Cell proliferation, survival, death.Data from the assay component LTEA_HepaRG_IGFBP1 was analyzed into 1 endpoint. This assay endpoint, LTEA_HepaRG_IGFBP1, was analyzed with bidirectional fitting relative to DMSO as the negative control and baseline of activity. Using a type of inducible reporter, measures of mRNA induction for gain or loss-of-signal activity can be used to understand regulation of transcription factor activity. To generalize the intended target to other relatable targets, this assay endpoint is annotated to the transporter intended target family, where the subfamily is hormone carrier protein.
A total of 1060 chemcials from the ToxCast library were tested in eight-point concentration-response experiments. Cell culture and cytotoxicity assays were conducted at Thermo Fisher Scientific's Custom Services facility (Madison, WI). A single lot of human HepaRG cells (Thermo Fisher Scientific, Frederick, MD) was used for the cell culture experiments. 96-well format collagen type I coated plates of human HepaRG cells were prepared using established methods. Briefly, cryopreserved HepaRG cells were thawed, plated at a density of approximately 100,000 cells/well in HepaRG Thaw, Plate, and General Purpose media (HPRG770, Thermo Fisher Scientific), and incubated for 48 hours. 0.5% DMSO was selected as vehicle control to balance the requisite need of DMSO in HepaRG cultures to maintain differentiation (for example, baseline metabolism, proportions of hepatocytes vs. cholangiocytes), while enabling further hepatic receptor pathway activation (for example, PXR and CAR) in response to chemical exposure. 48 hours after plating, the culture medium was replaced with HepaRG Serum-Free Incudtion Media. Cells were exposed to each test chemical in duplicate and maintained in CO2 incubators for another 48 hours. Chemical plates were thawed to room temperature and 200x concentrations of treatment groups were prepared. 8-point conentration-reponse curves were made with the highest exposure at 100 uM, followed by half-log dilutions, all in 0.5% DMSO. Each test plate contained variouse controls, induction positive controls (1mM phenobarbital), cytotoxicity positive controls ([…] aflatoxin B1), vehicle controls (0.5% DMSO), and total lysis controls (0.5% DMSO). Cell morphology images were taken using an Essen IncuCyte FLR automated microscope, with six 96-well plates imaged in about 24 minutes. Images were captured and exported and JPEG files. Spent culture media was transfered to black-well plates for the LDH assay, and remaining media was sorted at -80 C for later use. Cells were treated with RLT buffer and frozen until shipped for gene expression analysis. Total RNA was isolated from the cell suspension in 75 uL of Buffer RLT (Qiagen, Germantown, MD 20874) by Quintiles/Expression Analysis (Durham, NC) using a custom isolation procedure. Total RNA from each plate well was transferred to a preamplification plate. Fluidigm's 96.96 Dynamic ArrayTM (Fluidigm, Amsterdam, the Netherlands) technology was used for gene expression analyses by quantitative reverse transcription polymerase chain reaction (qRT-PCR, performed by Quintiles/Expression Analysis, Durham, NC)89. Standard TaqManTM Assays (Applied Biosystems/ThermoFisher Scientific, Foster City, CA) were used to assess the expression of 93 genes selected based on their selectivity and sensitivity to important hepatic receptors known to be modulated by environmental chemicals; importance in human hepatocyte functionality; and hepatotoxicity. […]

**Q.** For `CC1=C(/C=C/C(C)=C/C=C/C(C)=C/CO)C(C)(C)CCC1`, which outcome is on record?
**A.** The outcome was “inactive”.

**Q.** For `Nc1ccccc1N`, which AC50 is on record?
**A.** Its AC50 is 13.4 µM (active).

**Q.** With `NS(=O)(=O)c1cc2c(cc1Cl)NCNS2(=O)=O` as the compound, how does the outcome read?
**A.** Its outcome is “inactive”.

**Q.** For `O=c1c(O)c(-c2ccc(O)c(O)c2)oc2cc(O)cc(O)c12`, which outcome is on record?
**A.** The outcome was “inactive”.

**Q.** For `CNC(=O)[C@H]1O[C@@H](n2cnc3c(NCc4cc(Cl)ccc4OCc4cc(C)no4)ncnc32)[C@H](O)[C@@H]1N`, which outcome is on record?
**A.** Its outcome is “inactive”.

**Q.** For `Cc1nc(C)nc(N2C[C@@H](C)N(c3ccnc([C@@H](C)O)n3)[C@@H](C)C2)n1`, which outcome is on record?
**A.** Its outcome is “inactive”.

**Q.** With `Cc1ccc(N(C)C)cc1` as the compound, how does the outcome read?
**A.** The outcome was “inactive”.

**Q.** `CCCCCCCCCCCCCCCCCC(=O)O` was tested. Which outcome did it give?
**A.** Its outcome is “inactive”.

**Q.** With `COc1cc(-c2nc(NC(=O)c3cc4cc(C)cc(C)c4n3CC(=O)O)sc2CCC2CCCCC2)c(OC)cc1Cl` as the compound, how does the AC50 read?
**A.** The AC50 was 3.83 µM (active).

**Q.** Which outcome does the source give for `CCCCCC(=O)O` here?
**A.** Its outcome is “inactive”.

**Q.** `CCCCCCCCCCCCCO` was tested. Which outcome did it give?
**A.** Its outcome is “inactive”.

**Q.** How did the outcome turn out when `CCCCc1ccc2c(n1)[C@@H](c1ccc(OC)cc1C[C@H](C)C(=O)O)[C@H](C(=O)O)[C@H]2c1ccc2c(c1)OCO2` was run?
**A.** Its outcome is “inactive”.

**Q.** With `Cc1nc(-c2ccc3c(c2)CCN(CCC2CCC(NC(=O)/C=C/c4ccc(F)cc4)CC2)CC3)no1` (stereo not given) as the compound, how does the outcome read?
**A.** The outcome was “inactive”.

**Q.** How did the outcome turn out when `c1cc(-c2ccncc2)ccn1` was run?
**A.** The outcome was “inactive”.

**Q.** How did the outcome turn out when `O=C(O)CCCCC(=O)O` was run?
**A.** The outcome was “inactive”.

**Q.** With `CC(=O)OCCOCCOCCOC(C)=O` as the compound, how does the outcome read?
**A.** Its outcome is “inactive”.

**Q.** Which AC50 does the source give for `Cc1oc(-c2ccccc2)nc1CCOc1cccc2c1ccn2CCC(=O)O` here?
**A.** The AC50 was 93.1 µM (active).

**Q.** `CC(=O)OC/C=C(\C)CCC=C(C)C` was tested. Which outcome did it give?
**A.** Its outcome is “inactive”.

**Q.** For `CCc1c(C(=O)NN2CCCCC2)nn(-c2ccc(Cl)cc2Cl)c1-c1ccc(Br)cc1`, which AC50 is on record?
**A.** The AC50 was 31.6 µM (active).

**Q.** How did the outcome turn out when `C[C@]12C=CC(=O)C=C1CC[C@@H]1[C@@H]2C(=O)C[C@@]2(C)[C@H]1CC[C@]2(O)C(=O)CO` was run?
**A.** The outcome was “inactive”.

**Q.** With `CCOc1ccc2c(c1)C(C)=CC(C)(C)N2` as the compound, how does the AC50 read?
**A.** The AC50 was 50 µM (active).

**Q.** With `Cc1ccc2ncccc2c1` as the compound, how does the outcome read?
**A.** The outcome was “inactive”.

**Q.** How did the AC50 turn out when `NC(=O)Cn1c(=O)cc(CCN2CCN(c3nccc4sccc34)CC2)c2ccc(F)cc21` was run?
**A.** The AC50 was 76.6 µM (active).

**Q.** For `COc1cc(S(=O)(=O)O)c(C)cc1N=Nc1c(O)ccc2cc(S(=O)(=O)O)ccc12`, which outcome is on record?
**A.** The outcome was “inactive”.

**Q.** Which outcome does the source give for `CCCCCCCC=O` here?
**A.** Its outcome is “inactive”.

**Q.** `CCCCCCCCCCC` was tested. Which outcome did it give?
**A.** Its outcome is “inactive”.

**Q.** Which outcome does the source give for `C1CCC(SSC2CCCCC2)CC1` here?
**A.** Its outcome is “inactive”.

**Q.** For `Nc1ccc(S(=O)(=O)c2ccc(N)cc2)cc1`, which outcome is on record?
**A.** The outcome was “inactive”.

**Q.** `CCCCN(CCCC)CCCC` was tested. Which outcome did it give?
**A.** The outcome was “inactive”.

**Q.** With `CCCCCCOCCO` as the compound, how does the outcome read?
**A.** The outcome was “inactive”.

**Q.** For `CN[C@H]1CC[C@@H](c2ccc(Cl)c(Cl)c2)c2ccc(S(N)(=O)=O)cc21`, which AC50 is on record?
**A.** The AC50 was 57.7 µM (active).

**Q.** With `C[Si]1(C)O[Si](C)(C)O[Si](C)(C)O[Si](C)(C)O1` as the compound, how does the outcome read?
**A.** The outcome was “inactive”.

**Q.** Which outcome does the source give for `Cc1cc(=O)[nH]c(=S)[nH]1` here?
**A.** Its outcome is “inactive”.

**Q.** Which outcome does the source give for `CCOC(=O)C(C)(C)Oc1ccc(Cl)cc1` here?
**A.** The outcome was “inactive”.

**Q.** How did the outcome turn out when `CCCCCCC(=O)OCC` was run?
**A.** Its outcome is “inactive”.

**Q.** How did the outcome turn out when `CC=Cc1ccc(O)c(OC)c1` was run?
**A.** Its outcome is “inactive”.

**Q.** For `Cc1ccc(C)c(O)c1C`, which outcome is on record?
**A.** The outcome was “inactive”.

**Q.** How did the outcome turn out when `C=CCOC(=O)c1ccccc1C(=O)OCC=C` was run?
**A.** Its outcome is “inactive”.

**Q.** How did the outcome turn out when `CCCCCCCCCCO` was run?
**A.** The outcome was “inactive”.

**Q.** With `CC(C)c1ccc(C(=O)N=C(N)N)cc1S(C)(=O)=O` as the compound, how does the AC50 read?
**A.** The AC50 was 0.266 µM (active).
